Assay outcomes: PubChem BioAssay, National Center for Advancing Translational Sciences (NCATS)
In the library only some 2.8% were active in any assay of this set; here they are far more common.
HEK293 viab: reduces viability of HEK-293 SNCA reporter cells. HEK-293-SNCA-luc viability, GF-AFC fluorescence, 24 h. Potency, µM (top dose mostly 57.1 µM), without a hit: at the highest dose activity change, negative = cytotoxicity, actives largely listed as cytotoxic. actives 0.12% (n = 150,000);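 further: potency means the concentration at half of the fitted maximal effect; 0% = DMSO-treated cells and -100% = medium-only wells without cells; nearly all actives have a fitted effect of over 30% in size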
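HEK-293-SNCA-luc cells (1500/well) plated 24 h, then exposed 24 h to a dilution series; GF-AFC added 30 min at 37C, fluorescence 405/540 nm; normalised to medium-only and DMSO wells, Hill fit.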
IP6K1 inh: blocks human inositol hexakisphosphate kinase 1; IP6K1 kinase, ADP-Glo luminescence, 2 h; stronger effect = lower value; actives 0.81% (n = 140,000); Q92551; activity change, % (series mostly up to about 58 µM); in the data active means activity change below about -25%; further: on the % scale 0 is the no-effect control and ±100 the full control effect
Target sequence (Q92551 whole entry, looked up): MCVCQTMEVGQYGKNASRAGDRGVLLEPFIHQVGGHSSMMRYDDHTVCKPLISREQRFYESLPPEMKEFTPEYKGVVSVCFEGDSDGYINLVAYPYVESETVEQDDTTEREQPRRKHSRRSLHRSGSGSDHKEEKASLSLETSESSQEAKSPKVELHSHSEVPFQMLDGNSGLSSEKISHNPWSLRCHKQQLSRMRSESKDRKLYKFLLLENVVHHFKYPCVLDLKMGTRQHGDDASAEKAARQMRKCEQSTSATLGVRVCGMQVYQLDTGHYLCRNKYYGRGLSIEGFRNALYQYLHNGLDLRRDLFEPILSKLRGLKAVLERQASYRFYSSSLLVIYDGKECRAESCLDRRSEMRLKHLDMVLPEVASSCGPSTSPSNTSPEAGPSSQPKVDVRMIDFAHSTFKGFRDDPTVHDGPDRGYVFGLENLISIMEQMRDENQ
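ADP-Glo luminescence measures ADP made by human IP6K1 during a 2 h RT reaction with ATP/IP6 (mix at 1.3 mM/130 uM); top library doses 57.5 and 19.1 uM final.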
SNCA expr inhib: reduces expression of the alpha-synuclein gene; HEK-293 SNCA-luciferase knock-in, luminescence, 24 h; Potency, µM (titrated, usually from 57.2 µM), inactives show at the highest dose activity change, negative = inhibition, most hits filed as inhibitors; actives 0.17% (n = 140,000); AID 1671194;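 further: potency means the concentration at half of the fitted maximal effect; plate controls were DMSO cells for no effect and cell-free wells for full effect; nearly all actives have a fitted effect of over 45% in size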
KDM5B inh: blocks human KDM5B histone demethylase activity; Q9UGL1; Potency, µM (doses to about 57.7 µM), actives largely listed as inhibitors; KDM5B demethylase, FDH-coupled NADH fluorescence (FDH is formaldehyde dehydrogenase); actives 2.6% (n = 220,000); AID 1347165; further: potency means the concentration at half of the fitted maximal effect; 0% is about no effect; nearly all actives have a fitted effect of over 70% in size
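Coupled FDH/NAD⁺ fluorescence readout. KDM5BΔAP 200 nM final; compound titration, 10 min RT preincubation; substrate mix 12.5 µM H3K4me3, 25 µM 2-OG, 50 µM Fe(II), 100 µM ascorbate, 0.25 mM NAD⁺, 0.25 U/mL FDH; ΔRFU over 30 min.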
Starred values were filed as active, the others as inactive; i = inactive; ? = inconclusive; / = not tested or not shown; [ ] = dose if it differs, or a comment. Unless noted, the call rests on the fitted dose curve; in most records, active means well fitted curve in the direction sought with a large enough effect; inconclusive means small, poorly fitted or top-dose-only effect, or another doubt; inactive means no such curve, though single readings can be large; an effect the other way counts as inactive or inconclusive.

SMILES	HEK293 viab	IP6K1 inh	SNCA expr inhib	KDM5B inh
CN1[C@@H](CCC(=O)N2CCN(c3ccccn3)CC2)CNC(=O)[C@@H]2[C@H]1CCN2Cc1ccc(O)cc1	5%	2	9%	32µM*
CCNC(=O)N[C@H]1CO[C@H]2[C@@H]1OC[C@@H]2Nc1nccc(-c2cccc(F)c2)n1	2%[87.6 µM]	-10	?	32µM*
COc1cccc(-c2cc3c(=O)n(CCNC(=O)C4CCCCC4)ccn3n2)c1	-12%	-10	75%	i
CCCc1ccc(S(=O)(=O)NC2CCN(c3ccc(=O)n(CC4CC4)n3)CC2)cc1	-6%	6	?	28µM*
CC1Cc2ccccc2N1S(=O)(=O)c1ccc(Cl)cc1F (stereo unspecified)	/	/	/	i
O=S(=O)(NCc1ccc(Cl)cc1)c1ccc(N2CCCCS2(=O)=O)cc1	9%	20	?	i
COc1ccc(-c2nc3cnccn3c2NCCC(=O)O)cc1	?	6	1%	28µM*
O=C(CCC1CCCC1)NCc1ccc(OCc2cccnc2)cc1	/	/	/	i
N#C/C(=C/c1ccc(-c2ccccc2C#N)o1)c1ccc(F)cc1	/	/	/	i
CC(=O)N1CCCN(C(=O)c2ccc3c(c2)NC(C)(CCCCc2ccccc2)CO3)CC1 (stereo unspecified)	-5%	-8	-15%	i
CC(C)Nc1nccc(C2(c3ccccc3Cl)CCNCC2)n1	-1%	-3	12%	?
Cc1noc(C)c1-c1cc(-c2cccc(N3CCOCC3)c2)cn2cncc12	-6%[87.6 µM]	-13	5%[87.6 µM]	35µM*
CN(C)C(=O)c1ccc2c(c1)NC(C)(CCCCc1ccccc1)CO2 (stereo unspecified)	10%[87.6 µM]	-9	?	i
CC(=O)c1ccc(C(=O)N(CCc2ccccc2)Cc2ccc(C)s2)s1	/	/	/	i
Cn1nc(C2CCCNC2)c2c(C(=O)NC3CC3)cc(C3CC3)nc21 (stereo unspecified)	10%	2	4%	89µM*
C[S+](=O)([O-])Nc1cccc(-c2nc(N3CCOCC3)cc3c2CN(CC2CC2)C3=O)c1	11%	4	20%	28µM*
O=C(NC1CCN(c2ccc(=O)n(CC3CC3)n2)CC1)c1cnccn1	-3%	-11	?	?
c1ccc2cc(-c3noc([C@@H]4Cc5nc[nH]c5CN4CC4CCCCC4)n3)ccc2c1	-12%[87.6 µM]	11	40%[87.6 µM]	28µM*
Cc1cc(=O)n2[nH]c(CC(=O)N[C@H]3[C@H]4CCO[C@H]4[C@@H]3N(C)C)nc2n1	7%	26	0%	i
O=C1N[C@H](CC(=O)N2CCc3ccccc3C2)C(=O)Nc2ccccc21	-3%	9	58%	i
COc1ccc(-c2cc3c(=O)n(CCNC(=O)c4ccccc4C)ccn3n2)cc1	-25%	-3	63%	20µM*
O=C1COc2ccc(-c3ccncc3)nc2CN1Cc1ccccc1F	4%[87.6 µM]	2	-19%[87.6 µM]	35µM*
O=C(CCC1CCCC1)N1CCc2nn(Cc3ccccc3)c(=O)n2CC1	-3%	-7	22%	/
O=C1Nc2ccc(-c3ccccc3F)cc2C(=O)N2CCN(C(=O)c3ccccc3)C[C@H]12	2%[87.6 µM]	0	?	40µM*
O=C(Cc1ccccc1Cl)NC1CCN(c2cc(-c3ccccc3)[nH]n2)C1 (stereo unspecified)	?	0	?	i
SMILES	HEK293 viab	IP6K1 inh	SNCA expr inhib	KDM5B inh
COc1ncccc1-c1cc2[nH]ccc2c(C(=O)NCc2c(C)cc(C)[nH]c2=O)n1	?	-2	-4%[87.6 µM]	i
CCNC(=O)N1CCc2c(sc3ncnc(NCC)c23)C1	-2%	4	-17%	32µM*
O=C(NCc1cccc(F)c1)c1ccc2c(c1)CC(=O)N2Cc1ccccc1	-2%	-3	13µM*	i
CCCNC(=O)CC1COc2ccc(C(=O)NCCOC)cc2N1C (stereo unspecified)	-14%	17	-18%	28µM*
O=C1CCC(C(=O)N2CCc3nc(-c4cccc(F)c4)[nH]c3C2)NC(=O)N1 (stereo unspecified)	13%	21	-2%	22µM*
C#CCN(C)CC[C@@H]1CC[C@H](O)[C@@H](C(=O)NCCOC)O1	-10%[87.6 µM]	11	2%[87.6 µM]	i
Cc1nn(C)c(C)c1-c1ccnc(NCCC2(O)CCN(C)CC2)n1	-8%	1	-19%	?
CCCCCn1nc(C(=O)N2CCN(c3ccccn3)CC2)c2ccccc2c1=O	/	/	/	i
O=c1cc(N2CCOCC2)oc2c(NCC3CCOCC3)nccc12	?	-10	?	32µM*
